# VACV Venus inh = inhibitors of vaccinia virus (Venus reporter); Vaccinia virus Venus reporter expression, fluorescence; hit rate 0.46% among 330,000; Potency, µM (series often up to 36.5 µM), for the others: at the top dose activity change, negative = inhibition, hits mostly inhibitors; AID 720580; calls by dose curve; tested in A549 cells; note: potency is the fitted concentration of half-maximal effect; nearly all actives have a fitted effect of over 30% in size
# HCMV inh = human cytomegalovirus inhibition; HFF cells, HCMV-luciferase reporter, 72 h; active compounds read low; activity change, negative = inhibition, % at 57.5 µM; hit rate 4.5% among 410,000; AID 1259415; in the data active = activity change below about -60%; inconclusive = no clear call, values can overlap the other calls; inactive = above about -39%
#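 Human foreskin fibroblasts infected with luciferase-reporter HCMV at MOI 1 PFU/cell, compounds at two doses. Luciferase measured 72 h post infection; normalized to buffer-only basal and Salinomycin (10uM) controls.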
# FMDV inh = blocks foot and mouth disease virus. FMDV antiviral cell-based qHTS. Potency, µM (series often up to 57.9 µM), for inactives: at the highest dose activity change, negative = inhibition, hits mostly inhibitors. hit rate 1.2% among 410,000; calls by dose curve; tested in HEK293T cells; note: read-out not given here; potency is the fitted concentration of half-maximal effect; nearly all actives have a fitted effect of over 45% in size
# MARV entry inh = blocks Marburg virus binding to or entry into cells; Marburg virus pseudotyped entry inhibition, cell reporter; Potency, µM (titrated, usually from 37.8 µM), inactives show at the highest dose activity change, negative = inhibition, most hits filed as inhibitors; hit rate 1.8% among 300,000; AID 540276; calls by dose curve; tested in HEK293 cells; note: potency is the fitted concentration of half-maximal effect
# LASV entry inh = blocks Lassa virus binding to or entry into cells. Lassa virus pseudotype entry inhibition, cell reporter. Potency, µM (highest dose often 37.9 µM), without a hit: at the top dose activity change, negative = inhibition, most hits filed as inhibitors. hit rate 1.2% among 300,000. AID 540256; calls by dose curve; tested in HEK293 cells; note: potency is the fitted concentration of half-maximal effect; nearly all actives have a fitted effect of over 50% in size
# VACV mCherry inh = inhibitors of vaccinia virus infection (mCherry reporter signal); Vaccinia virus mCherry reporter infection, fluorescence; Potency, µM (top dose mostly 36.5 µM), for inactives: at the highest dose activity change, negative = inhibition, most hits filed as inhibitors; hit rate 0.63% among 310,000; calls by dose curve; tested in A549 cells; note: potency is the fitted concentration of half-maximal effect; nearly all actives have a fitted effect of over 35% in size
# Active calls of the source: *; i = inactive; ? = inconclusive; . = no result given; + = active, no number; ! = not active in a repeat; [ ] = dose if it differs, or a comment. An excerpt weighted towards active compounds, which were near 6.5% of everything screened. % is set by controls: 0 for no effect and ±100 for the full control effect.
SMILES,VACV Venus inh,HCMV inh,FMDV inh,MARV entry inh,LASV entry inh,VACV mCherry inh
COC(=O)c1ccc(CCc2cc(O)ccc2O)cc1,-3.8%,.,-9.7%,?,12.6µM*,?
CCn1cc(C(=O)NCCc2ccc(OC)c(OC)c2)c(=O)c2cc(S(=O)(=O)N(C)C3CCCCC3)ccc21,?,-72.5*,-11.2%,11.2µM*,?,?
Cc1cccc2c1-c1sc(C(=O)Nc3ccccc3N3CCN(C)CC3)cc1CO2,-23.8%,-5.3,?,15.8µM*,?,-18.7%
CC(C)(C)c1nnc(NC(=O)C2CCN(C(=O)c3ccccc3)CC2)s1,-21.3%,.,.,.,.,-20.2%
C=C1C(=O)[C@]23C[C@H]1CCC2[C@@]1(C)C(C[C@@H]3O)[C@](C)(C(=O)O)C[C@H](O)[C@@H]1O (some centres undefined),1.0%,-14.1,-11.1%,.,.,12.8%
CCC(C)Sc1cc(-c2nc3ccccn3c2NC2CCCCC2)ccc1OC (centres undefined),?,-88.2*!,?,.,.,?
CCC(=O)NC(c1ccco1)c1cc(Cl)c2ccccc2c1O (centres undefined),.,?,-11.9%,.,.,.
Cc1ccccc1-c1ccc(CN2CCc3nnc(C(NS(C)(=O)=O)C(C)C)n3CC2)cc1 (centres undefined),-18.0%,.,-14.6%,.,.,-4.1%
COC(=O)c1ccc(Nc2nc(N3CCOCC3)nc(N3CCOCC3)n2)cc1,-13.8%,23.0,-10.9%,2µM*,?,i
O=c1[nH]c(=S)[nH]c2c1C(c1ccc(Br)cc1)c1c([nH]c(=S)[nH]c1=O)O2,-5.2%,-28.3,-17.9%,0.1%[46.1 µM],0.0%[46.1 µM],i
Cc1cc(C)nc(SCc2cn3ccccc3n2)n1,.,-60.3*,15.1%,.,.,.
Nc1cc(N)[nH]c(=S)n1,-12.5%,.,.,.,.,29.4%
CCc1ccc(C(C)NC(=O)C2(C)CC2(Br)Br)cc1 (centres undefined),-20.0%,-21.6,-26.2%,-14.9%,?,-30.9%
COc1ccccc1N1C(=O)c2cccc3c(Cl)ccc(c23)C1=O,-6.4%,-82.2*,-28.8%,0.7%,?,-7.0%
COC(=O)CNC(=O)COC(=O)c1ccc(Cl)nc1,-14.9%,34.1,3.1%,-4.0%,-9.9%,i
COc1ccc(CN2CCN(C(=O)c3ccc(S(=O)(=O)N4CCCCCC4)cc3)CC2)cc1,-15.2%,-75.4*,20µM*,-5.3%,?,-3.7%
CCOC(=O)c1c(-c2ccc(-c3ccccc3)cc2)csc1NC(=O)CNCCN(C)C,?,-100.3*,-29.2%,?,?,10µM*
COc1cc(/C=C2\C[C@H]3[C@@H]4CC=C5C[C@@H](N6CCCC6)CC[C@]5(C)[C@H]4CC[C@]3(C)[C@H]2O)cc(OC)c1OC,-9.4%,8.0,-2.3%,10µM*,-28.3%,-10.0%
Cc1ccc2oc(-c3cccc(NC(=O)COc4ccc(Cl)cc4C)c3C)nc2c1,-8.9%,.,.,.,.,-6.2%
O=C1NC(=O)N(Cc2ccccc2)C(=O)/C1=C\C=C\c1ccco1,84.9%,-98.3*,25.1µM*,?,?,i
CC(C)(C)CC(C)(C)N=C1Nc2cc(Cl)c(Cl)cc2N[C@]12C[C@H]1CCCC(=O)N3CC[C@@H](C2)[C@@H]13,-12.8%,.,.,.,.,i
COCc1c(C(=O)N2CCCCC2c2cccnc2)cnn1-c1ncc2c(n1)-c1ccccc1CCC2 (centres undefined),-3.7%,.,-17.1%,.,.,-19.8%
O=C1C2CCCN2C(c2ccccc2F)N1c1ccc(Cl)cc1 (centres undefined),.,-63.8*,7.9%,?,-17.5%,.
CC(=O)NC1=NN(C(C)=O)C(C)(c2ccco2)S1 (centres undefined),-14.0%,-28.8,-3.7%,3.16µM*,-25.8%[46.1 µM],?
O=C(CCl)Nc1nc(-c2ccco2)c(-c2ccco2)s1,-13.6%,-68.6*,-28.7%,?,?,-17.5%
SMILES,VACV Venus inh,HCMV inh,FMDV inh,MARV entry inh,LASV entry inh,VACV mCherry inh
CCN1CCN(c2ncc3c(n2)CC(c2ccc(OC)c(OC)c2)CC3=O)CC1 (centres undefined),.,?,20µM*,?,?,.
CCOc1cc(C(=S)N2CCOCC2)ccc1OS(=O)(=O)c1ccc(NC(C)=O)cc1,-12.2%,-82.8*,.,-15.6%,?,-12.5%
C=C(C)CSc1nnc(-c2cccc(S(=O)(=O)N(C)C)c2)n1-c1cc(OC)ccc1OC,-1.4%,-70.7*,-13.3%,-0.1%,?,i
O=S(=O)(NCCS(=O)(=O)N1CCN(c2ccc(F)cc2)CC1)c1ccc(F)cc1,-12.1%,-31.1,-13.6%,.,.,i
Cc1ccccc1NC(=O)c1nc(S(C)(=O)=O)ncc1Cl,.,-99.4*,?,.,.,.
O=C(c1cc(-c2ccccc2)on1)N1CCOc2ccc(CN3CCOCC3)cc2C1,-0.1%,.,2.6%,.,.,-13.5%
COCC(=O)N1CC(=O)N2[C@@H](CO)[C@H](c3ccc(Br)cc3)[C@@H]2C1,.,2.9,.,.,.,.
CCCCCC(=O)N1C[C@H](O)[C@@H](n2cc(C3CC3)nn2)C[C@H]1c1ccc(OC)cc1,.,.,.,.,5.4%[46.1 µM],.
CCc1nnc(N/N=C/c2ccc(N3CCC(C)CC3)c([N+](=O)[O-])c2)n1N,?,-18.9,2.2%,?,?,10µM*
C/C=C\C(=O)Nc1cccc(C2=NOC3(C2)C[C@@H](C(N)=O)N(C(=O)c2ccc(OC)cc2)C3)c1 (some centres undefined),-1.3%,23.3,2.4%,.,.,-17.5%
CCOC(=O)c1cccc(NC(=O)NCc2ccc3c(c2)CCN3C(=O)c2ccccc2)c1,?,?,39.8µM*,.,?,?
C/C(=N\NC(=S)Nc1ccccc1C)c1cc2ccccc2o1,-21.0%,?,-18.0%,?,?,?
CCOC(=O)N1CCC(NC(=O)c2cc3c(-c4ccc(OC)c(OC)c4)nn(C)c3s2)CC1,-0.9%,7.8,?,-21.8%,?,-10.5%
Cc1cc(S(=O)(=O)N(Cc2cccs2)Cc2ccccc2F)ccc1-n1cnnn1,-6.6%,-63.7*,29.5%,?,?,i
S=C(NCC1CCCO1)Nc1ccc(Nc2ccccc2)cc1 (centres undefined),-3.5%,-69.0*,-22.6%,-7.3%[14.2 µM],-14.9%,-9.8%
CCc1c(C)c2ccccc2[nH]c1=O,-16.6%,.,.,.,.,-0.5%
Cc1c(C(=O)NCC2(c3ccccc3)CCOCC2)cnn1-c1nccc(-c2ccco2)n1,-0.1%,.,42.2%,.,.,-4.2%
CCn1cc(C(=O)N[C@@H](CCSC)C(=O)NCCN2CCOCC2)c(=O)c2cc3c(cc21)OCO3,.,+,12.5%,.,.,.

# Screens deposited in PubChem by National Center for Advancing Translational Sciences (NCATS).
